Test results: PubChem BioAssay (NCATS)
Records with an inconclusive call do not appear. Calls of active or inactive are those of the source. The call rests on the fitted dose curve; in most records, active means well fitted curve in the direction sought with a large enough effect; inconclusive means small, poorly fitted or top-dose-only effect, or another doubt; inactive means no such curve, though single readings can be large; an effect the other way counts as inactive or inconclusive.

Key:
[1] = system: OV90; assay: Primary qHTS to identify gynecologic anti-cancer compounds using libraries of approved drugs and bioactive compounds (AID 1345084); settings: Gynecologic cancer cell panel viability, ATPlite luminescence, 48 h; series mostly up to 57.5 µM; further: nearly all actives have a fitted effect of over 55% in size
Procedure, shortened: (§1)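 Five-concentration response, 48 h; readout is ATP-driven luciferase luminescence.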

[2] = system: PA-1; assay: as above; settings: Gynecologic cancer cell panel viability, ATPlite luminescence, 48 h; series mostly up to 57.5 µM
Procedure, shortened: as §1

[3] = system: SKOV3; assay: as above; settings: Gynecologic cancer cell panel viability, ATPlite luminescence, 48 h; series mostly up to 57.5 µM
Procedure, shortened: as §1

[4] = system: Tov-21-G; assay: as above; settings: Gynecologic cancer cell panel viability, ATPlite luminescence, 48 h; series mostly up to 57.5 µM
Procedure, shortened: as §1

[5] = system: Tov112D; assay: as above; settings: Gynecologic cancer cell panel viability, ATPlite luminescence, 48 h; series mostly up to 57.5 µM
Procedure, shortened: as §1

[6] = qHTS assay to identify inhibitors of the type 1 interferon - major histocompatibility complex class I in skeletal muscle: Counter screen cell viability and HiBit confirmation (AID 1347412); settings: iHSKM muscle cells + IFN-b, HiBiT or CellTiter-Glo, 24 h; for Potency: HiBiT; for activity change, negative = inhibition: Viability, at 45.9 µM (top of the series); on all read-outs here: nearly all actives have a fitted effect of over 60% in size
Procedure, shortened: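 CRISPR HLA-B*08:01-HiBit immortalized human myoblasts (C25cl48) stimulated with 4 ng/ml IFN-beta and compounds (12-point 1:3, top 46 uM final) for 24 h at 37 C. Duplicate plates read by HiBit lytic luminescence or CellTiter Glo ATP.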
On the % scale 0 is the no-effect control and ±100 the full control effect; potency means the concentration at half of the fitted maximal effect.

Cc1ccc(C(=O)Nc2cccc(C(F)(F)F)c2)cc1-c1ccc2nc(NCCN3CCOCC3)ncc2c1
active: Potency [1] 6.31 µM | Potency [2] 12.6 µM | Potency [3] 15.8 µM | Potency [4] 14.1 µM

CC(C)c1nn(-c2c(Cl)cccc2Cl)c2nc(Cc3ccc(OCCO)cc3)[nH]c(=O)c12
active: Potency [2] 0.251 µM | Potency [3] 1.41 µM | Potency [5] 0.282 µM

NCC(=O)Nc1ccc(-n2nc(C(F)(F)F)cc2-c2ccc3c(ccc4ccccc43)c2)cc1
inactive: Potency [1] | Potency [3] | Potency [5]

COc1cc(Nc2ncc(F)c(Nc3ccc4c(n3)N(COP(=O)(O)O)C(=O)C(C)(C)O4)n2)cc(OC)c1OC
active: Potency [1] 12.6 µM | Potency [2] 11.2 µM | Potency [3] 10 µM | Potency [4] 14.1 µM

O=C(Nc1ncc(-c2cc(C(F)F)nn2-c2c(Cl)cccc2Cl)s1)C1CC1
active: Potency [2] 1.78 µM | Potency [4] 1.78 µM | Potency [5] 1.58 µM

O=C(Nc1cn[nH]c1-c1nc2ccc(CN3CCOCC3)cc2[nH]1)NC1CC1
inactive: activity change, negative = inhibition [6] 61.5%
active: Potency [1] 11.2 µM | Potency [2] 8.91 µM | Potency [3] 10 µM | Potency [4] 2.24 µM | Potency [5] 11.2 µM | Potency [6] 1.98 µM

Nc1nc(NCCNc2ncc(-n3ccnc3)c(-c3ccc(Cl)cc3Cl)n2)ccc1[N+](=O)[O-]
active: Potency [6] 15.7 µM
inactive: Potency [1] | Potency [2] | Potency [3] | Potency [4] | Potency [5] | activity change, negative = inhibition [6] -15.1%

NC(=O)Nc1cc(-c2cccc(F)c2)sc1C(=O)N[C@H]1CCCNC1
active: Potency [1] 2.82 µM | Potency [2] 2.82 µM | Potency [3] 0.631 µM | Potency [5] 1.78 µM | Potency [6] 1.76 µM
